# Data as given in PubChem BioAssay AID2685 (National Center for Advancing Translational Sciences (NCATS), 2010).
# The whole screen tested about 320,000 compounds, of which about 2,100 (0.66%) were called active. About 53% were inconclusive and are not listed. Calls come from the whole dose curve; as a rule, active = well fitted inhibition curve with a large enough effect in the signal ratio, with a control signal flat (not every such curve was filed as active); inconclusive = small, poorly fitted or top-dose-only effect, or effect the other way, or a change in a side signal; inactive = flat fitted curve, though single readings scatter; the % refers to the signal ratio. Only a selection was taken, and actives are over-represented in it overall.
# Test: qHTS Assay for Lipid Storage Modulators in Drosophila S3 Cells;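 for cell number change: cells counted by Cell Tracker Red CMTPX staining in the red channel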; for lipid storage change, negative = inhibition: % is set by controls: 0 for no effect and ±100 for the full control effect
# Settings: BODIPY lipid droplet fluorescence, 18-24 h, cells fed with added oleic acid; cell number change: measured here: cell count max response; series mostly up to 46.1 µM
# Method in brief: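 Drosophila S3 cells loaded with oleic acid (400 uM, as added) and compounds at several concentrations; lipid droplets imaged by 488-nm laser-scanning cytometry, 500–530 nm intensity and object ratio to cell channel. Percent activity normalized to 20 uM Triacsin C.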
# Potency is the fitted concentration of half-maximal effect.
Compound,Potency,cell number change [%],"lipid storage change, negative = inhibition"
COc1ccc(CC(=O)NCC(=O)N/N=C/c2c[nH]c3ccccc23)cc1,inactive,14.2,
COC(=O)c1cccc(C23CC4(C2)[C@H](CN(Cc2cccnc2)[C@@H]4c2ccccc2)C3c2ccc(Cl)nc2)c1 (stereo partly drawn),inactive,17.9,
N/C(Cc1ccc([N+](=O)[O-])cc1)=N\OC(=O)c1ccc(Br)o1,inactive,10.2,
CC1=CC(C)C2C(=O)N(CCC[N+](C)(C)C)C(=O)C2C1 (stereo not drawn),inactive,2.72,
Cc1c(N)cc(N)cc1C(=O)O,inactive,,
CCOC(=O)Cc1csc(SCC(=O)Nc2ccc(C)cc2F)n1,inactive,-11,
COCC(=O)N1CCC(Oc2ccc(C(=O)NCc3cnc(C)cn3)cc2)CC1,inactive,0.0828,
O=S(=O)(c1ccccc1)c1nnn2c1nc(NC1CCN(Cc3ccccc3)CC1)c1ccccc12,inactive,0.895,
c1ccc(-c2cn3nc(-c4ccccc4)c(-c4ccccc4)nc3n2)cc1,inactive,19.6,
CCOC(=O)c1cccc(NC(=O)CNC(=O)C2CCCCC2)c1,inactive,12.1,
OCCN(CCO)c1nc(-c2ccccc2)nc2c1oc1ccccc12,inactive,-3.98,
Cc1ccc(S(=O)(=O)N2CCCN(S(=O)(=O)c3ccc(C)cc3)CC2)cc1,inactive,-15.5,
CSc1ccccc1NC(=O)C1=CC(c2cccs2)=NS(=O)(=O)N1C,4.11 µM (active),-26.8,
CCCc1ccc2oc(C(=O)N3CCN(CC(=O)NC(C)C)CC3)c(C)c2c1,4.11 µM (active),-11.6,
CCCCNCC1C(Oc2ccc(Cl)cc2)C(=O)N1c1ccccc1C (stereo not drawn),inactive,,
O=S(=O)(c1ccccc1)N1CCN(c2cccc(Cl)c2)CC1,inactive,-13.5,
CN(C)C(=O)c1cc(C(=O)c2ccccc2Br)c[nH]1,inactive,10.8,
COc1ccc(C)cc1NC(=O)NCCC1=CCCCC1,inactive,,
CCN(C(=O)CCN1C(=O)/C(=C/c2ccccc2)SC1=S)C1CCS(=O)(=O)C1 (stereo not drawn),18.4 µM (active),-2.83,
O=C(Nc1ccccc1N1CCCCC1)c1ccc(Cl)cc1,inactive,12,
Cn1c(=O)c(C(=O)NNC(=O)c2ccc(Br)cc2)c(O)c2ccccc21,16.4 µM (active),12.5,
COc1cccc(NC(=O)COC(=O)CCn2c(C)csc2=O)c1,inactive,-50,
O=C(O)c1cc(-c2ccccc2)n[nH]1,inactive,-6.51,

Compound,Potency,cell number change [%],"lipid storage change, negative = inhibition"
CC1=CN2C(=N)/C(=C/c3ccc(C)o3)C(=O)N=C2S1,inactive,-10.7,
O=C(N[C@@H](Cc1ccccc1)C(=O)OCc1ccccc1)c1nc[nH]c1C(=O)NC(c1ccccc1)c1ccccc1,inactive,11.4,
CCN(CC)C(c1ccc(F)cc1)c1nnnn1CC1CCCO1 (stereo not drawn),18.4 µM (active),4.03,
COc1ccc(S(=O)(=O)NCCc2c[nH]c3ccc(Cl)cc23)cc1,20.6 µM (active),,
O=C(CC1SC(=Nc2ccc(OC(F)F)cc2)N(CCC2=CCCCC2)C1=O)Nc1ccccc1F (stereo not drawn),inactive,-16.7,
COc1cc(/C=C2\SC(N3CCc4ccccc4C3)=NC2=O)cc(OC)c1OC,inactive,4.12,
O=C(CN1C(=O)c2cccnc2Oc2ccc(Cl)cc21)NCCc1ccccc1,inactive,10.9,
Cc1cc2cc(CN(Cc3cccs3)S(=O)(=O)c3ccc4c(c3)OCCO4)c(=O)[nH]c2cc1C,inactive,5.28,
COc1ccc(N(CC(=O)NCCSC2CCCCC2)S(=O)(=O)c2ccccc2)cc1OC,inactive,-12.6,
COc1ccc(-c2nnnn2C)cc1S(=O)(=O)NCc1ccccc1,inactive,-12.1,
Cc1c(Br)cc(C(=O)NC2CCCCC2)c(C)c1C,inactive,-1.86,
Cc1ccc2nc3c(cc(C(=O)NCC4CCCO4)n3C)c(=O)n2c1 (stereo not drawn),inactive,19.4,
Cn1c(-c2sc3cc(C(F)(F)F)cnc3c2-c2cccs2)n[nH]c1=S,inactive,-11.9,
COc1ccc(-n2c(SCC(=O)NCC3CCCO3)nc3c([nH]c4ccccc43)c2=O)cc1OC (stereo not drawn),inactive,-13.6,
CN(CC(=O)Nc1ccc(N2CCOCC2)cc1)C(=O)C12CC3CC(CC(C3)C1)C2,inactive,0.396,
O=C(NCCCN1CCOCC1)C(=O)NCC1OCCN1S(=O)(=O)c1cc(F)ccc1F (stereo not drawn),inactive,10.3,
CCC(=O)NC(=S)Nc1ccc(NC(=O)c2ccc(Br)o2)cc1,,-10.2,-15.2% [at 9.22 µM] (inactive)
O=S(=O)(c1ccccc1)N1CCN(C2CCN(Cc3ccccc3)CC2)CC1,inactive,9.59,
CCCCN(C(=O)c1ccccc1F)c1c(N)n(CCC)c(=O)[nH]c1=O,inactive,28.6,
Cc1ccc(-n2c3c(c(=O)[nH]c2=O)C(NS(=O)(=O)c2ccc(C)cc2)(C(F)(F)F)C(=O)N3)cc1 (stereo not drawn),inactive,-0.886,
Cc1cc(C)nc(/N=C(\N)N2CCCCC2)n1,inactive,-8.98,
CCOC(=O)C(N)CSC1CC(=O)N(c2ccc(C(=O)OC)cc2)C1=O (stereo not drawn),inactive,8.08,
CCOc1ccc(C(C)NC(=O)c2cc(=O)[nH]c3ccccc23)cc1OCC (stereo not drawn),0.0021 µM (active),6.31,

Compound,Potency,cell number change [%],"lipid storage change, negative = inhibition"
COCCC(=O)NC12CC3CC(CC(C3)C1)C2,inactive,-7.91,
Cc1nc(Cl)sc1C(=O)Nc1ccc(C(C)(C)C)cc1,7.31 µM (active),1.1,
O=C(CCc1c[nH]c2ccccc12)N1CCCCCCC1,inactive,-19.1,
O=C(c1cc(COc2ccc3ncccc3c2)on1)N1CCCC1,7.31 µM (active),-24,
CCN(CC)CCCN1C(=O)C2C(C(=O)Nc3ccc(C(C)C)cc3)C3C=CC2(O3)C1C(=O)NC1CCCCC1 (stereo not drawn),16.4 µM (active),8.06,
O=S(=O)(CCc1ccccc1)N1CCOCC1,5.8 µM (active),1.99,
O=C(OCC#CCSc1nnc(-c2ccccc2)o1)c1cccs1,inactive,-0.992,
CCC1(CC)Cc2ccccc2C(C2=C(O)CC(C)(C)CC2=O)=N1,inactive,0.769,
CCS(=O)(=O)N1Cc2ccccc2CC1C(=O)Nc1ccc(C)cc1 (stereo not drawn),inactive,,
COc1ccc(NC(=O)c2cc(S(=O)(=O)N3CCOCC3)cn2C)cc1Cl,inactive,-8.07,
COc1cccc(C(=O)Nc2cccc(NC(C)=O)c2)c1,inactive,-21,
CC(C)c1ccccc1NC(=O)c1ccc2ncsc2c1,inactive,3.81,
Nc1nnc(SCC(=O)Nc2ccc(S(=O)(=O)N3CCOCC3)cc2)s1,inactive,,
Cc1[nH]c2ccccc2c1C(=O)C(=O)N1CCN(C(=O)c2ccco2)CC1,inactive,27,
O=C(CN1CCN(c2ccccn2)CC1)Nc1ccccc1,inactive,6.43,
Cn1c(SCC(=O)N2CCc3ccccc3C2)nnc1-c1ccncc1,inactive,6.69,
Cc1c(C)n(Cc2ccccc2)c2ncnc(NCCCO)c12,inactive,13.8,
COc1cc(C(=O)N(Cc2ccc(C)o2)C2CCS(=O)(=O)C2)cc(OC)c1OC (stereo not drawn),inactive,-6.11,
Cc1ccnc(NC(=O)CCC(=O)N(CC(=O)NC(C)(C)C)c2ccc3c(c2)OCCO3)c1,inactive,5.82,
Cc1cccn2c(=O)nc(SCC(=O)NCc3ccccc3)nc12,,26.3,14.2% [at 0.0737 µM] (inactive)
CCC(Sc1nc(N)cc(N)n1)C(=O)O (stereo not drawn),20.6 µM (active),-9.76,
O=C(Nc1ccc(Cl)cc1N1CCOCC1)C1CC1,inactive,-0.587,
CCn1c(=NC(=O)c2ccc(S(=O)(=O)N3CCOCC3)cc2)sc2cccc(OC)c21,16.4 µM (active),4.06,

Compound,Potency,cell number change [%],"lipid storage change, negative = inhibition"
O=S(=O)(c1ccc(Cl)cc1)c1cnc2ccccc2n1,29.1 µM (active),-118,
O=C1CN(C(=O)c2ccccc2F)C(c2ccc(F)cc2)c2cc(Br)ccc2N1 (stereo not drawn),inactive,-12.8,
O=C(N/N=C/c1nn(-c2ccccc2)cc1-c1ccc(Cl)cc1)c1ccncc1,inactive,11.9,
Cc1nnc(-c2cccc(C(F)(F)F)c2)nc1N1CCOCC1,inactive,,
CCOc1ccccc1N(CC(=O)Nc1ccccc1C(=O)N1CCCC1)S(C)(=O)=O,inactive,-13.5,
O=C(CC1C(=O)NCCN1Cc1ccccc1)NC1CCCCCC1 (stereo not drawn),inactive,13.2,
COc1ccc(OCCC(=O)OCC(=O)Nc2ccc(S(=O)(=O)N3CCOCC3)cc2)cc1,inactive,-18.9,
CCCc1cc(=O)oc2cc(C)cc(OCC(=O)NCc3cccnc3)c12,inactive,-12.5,
CCCN1C2CCCC1CC(NC(=S)NCCCOCC)C2 (stereo not drawn),inactive,-29.4,
CC(=O)c1c(C)[nH]c2ccccc2c1=O,inactive,-9.21,
O=C(NC1CCCC1)C(c1c(F)cccc1Cl)N(C(=O)c1csnn1)C1CC1 (stereo not drawn),16.4 µM (active),-12.9,
CCOc1ccc(NC(=NCc2ccc3c(c2)OCO3)SC2CC(=O)N(c3ccc(OCC)cc3)C2=O)cc1 (stereo not drawn),inactive,1.82,
Cc1ccc(C)c(Cn2c3ccccc3c3cnn(CC(=O)NCc4ccccn4)c(=O)c32)c1,inactive,21.8,
O=C(CN1CCN(c2ccc(O)cc2)CC1)Nc1cc(S(=O)(=O)N2CCCC2)ccc1Cl,inactive,-1.92,
CS(=O)(=O)N(Cc1ccccc1)c1ccc(C(=O)N2CCc3ccccc3C2)cc1,inactive,13.2,
O=C(NCC1COc2ccccc2O1)c1cccc(S(=O)(=O)N2CCCCC2)c1 (stereo not drawn),2.06 µM (active),-15.1,
CC(=O)c1cccc(NC(=O)CSc2nnc(-c3ccncc3)o2)c1,inactive,13.1,
Cn1c(NC(=O)/C=C/c2c(F)cccc2Cl)cc(=O)n(C)c1=O,inactive,12.8,
COCC(=O)Nc1nnc(COc2ccc(Cl)cc2)s1,inactive,-17.4,
CCOC(=O)C1=NNC2C(=O)N(CC)C(=O)C12 (stereo not drawn),13 µM (active),12.2,
Cc1ccc(S(=O)(=O)NC(CC(=O)O)c2ccc(F)cc2)cc1 (stereo not drawn),inactive,2.4,
